# The full list was thinned out, with hits kept by preference.
# ERK EGF block = inhibitors of EGF-stimulated ERK signaling pathway; HEK293-V1b, EGF-stimulated phospho-ERK AlphaScreen; Potency, µM (doses to about 11.5 µM), inactives show at the top dose activity change, negative = inhibition, actives largely listed as inhibitors; 130,000 compounds, 0.41% hits; active means well fitted inhibition curve with a large enough effect;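 further: plate controls were stimulated vehicle wells for no effect and unstimulated vehicle basal for full effect; nearly all actives have a fitted effect of over 55% in size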
#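 HEK293 cells stably expressing V1b receptor, serum-reduced (1% FBS) overnight, pretreated 30 min with compound, then stimulated 5 min with 25 nM EGF; phospho-ERK detected by AlphaScreen SureFire. AC50 from Hill fits, normalized to DMSO and EGF.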
# * = called active by the depositor; [ ] = another dose, or the depositor's remark. Potency means the concentration at half of the fitted maximal effect.
SMILES,ERK EGF block
CC(=O)c1c(O)n(-c2cccc(Cl)c2)c(=O)[nH]c1=O (tested in a mixture with another compound),-9.7%[57.5 µM]
C=C(C=O)CC1CC(O)[C@]2(C)OC3CC4OC5C[C@]6(C)O[C@]7(C)CCC8OC9C[C@]%10(C)OC%11C(C)=CC(=O)OC%11CC%10OC9C[C@@H](C)C8OC7CC6O[C@]5(C)CC5OC5C4OC3CC2O1 (stereo partly specified),35.5µM*
CC/C=C\C/C=C\C/C=C\C/C=C\C/C=C\CCCC(=O)NCCO,0.0%
C=C(COC(C)=O)CC1CC(O)[C@]2(C)OC3CC4OC5C[C@]6(C)O[C@]7(C)CCC8OC9C[C@]%10(C)OC%11C(C)=CC(=O)OC%11CC%10OC9C[C@@H](C)C8OC7CC6O[C@]5(C)C/C=C\C4OC3CC2O1 (stereo partly specified),-11.1%[57.5 µM]
C[C@@H]1OC(OC2C(OC3CC[C@@]4(C)C5CC=C6C7CC(C)(C)CC[C@@]7(C(=O)O)CCC6(C)C5(C)CCC4[C@]3(C)CO)OCC(O)C2O)C(O)C(O)C1O (stereo partly specified),28.2µM*
C/C(O)=C(/C#N)C(=O)Nc1cc(Br)ccc1Br,-0.8%
CC(=O)OC1C[C@H](O[C@@H]2C(O)C[C@H](O[C@@H]3C(O)C[C@@H](OC4CC[C@]5(C)C(CCC6C5CC(O)[C@@]5(C)C(C7=CC(=O)OC7)CC[C@@]65O)C4)OC3C)OC2C)O[C@H](C)[C@H]1O[C@H]1OC(CO)C(O)C(O)C1O (stereo partly specified),18.2%
CC(C)=CCCC1(C)C=Cc2c(O)c3c(c(CC=C(C)C)c2O1)OC12C(=CC4CC1C(C)(C)OC2(C/C=C(/C)C(=O)O)C4O)C3=O (stereo unspecified),37.4%
CC[n+]1c(/C=C/C=C/c2ccc(N(C)C)cc2)sc2ccccc21,15.8µM*
CCC1CN2CCc3cc(OC)c(OC)cc3C2CC1CC1NCCc2cc(OC)c(OC)cc21 (stereo unspecified),1.4%
O[C@H]1CCCC[C@H]1N1CCC(c2ccccc2)CC1,-10.6%
CCOC(=O)C1CCN(/C=C2/C(=O)NC(=S)N(c3ccccc3F)C2=O)CC1,2.2%
c1cc2c(cc1[C@H]1OC[C@@H]3[C@H]1CO[C@H]3c1ccc3c(c1)OCO3)OCO2,-9.8%
Oc1cc2c(cc1O)[C@H]1c3ccccc3CN[C@H]1CC2,-1.6%
CN(C)c1ccc(/C=C/c2cc[n+](C)c3ccccc23)cc1,13.5%
ClC1=C(Cl)C2(Cl)C3C4CC(C5OC45)C3C1(Cl)C2(Cl)Cl (stereo unspecified),35.0%
c1cc2cc(c1)C[n+]1ccc(c3ccccc31)NCc1ccc(cc1)CNc1cc[n+](c3ccccc13)C2,-1.6%
Cc1ccc(/C=C2\C(=O)NC(=S)N(c3ccccc3F)C2=O)s1,20µM*
NCC(N)C(=O)c1ccccc1 (stereo unspecified),35.4%
c1cncc([C@@H]2CCCCN2)c1,-0.1%
CC(C)n1c(O)c(C2c3cc(Cl)ccc3Oc3[nH]c(=O)n(C(C)C)c(=O)c32)c(=O)[nH]c1=O (stereo unspecified),3.16µM*
CC1CC[C@@]2(OC1)O[C@@H]1[C@@H](O)[C@H]3C4CC[C@H]5C[C@@H](O[C@@H]6O[C@H](CO)[C@H](O[C@@H]7O[C@H](CO)[C@@H](O)[C@H](O[C@@H]8OC[C@@H](O)[C@H](O)[C@H]8O)[C@H]7O[C@@H]7O[C@H](CO)[C@@H](O)[C@H](O[C@@H]8O[C@H](CO)[C@@H](O)[C@H](O)[C@H]8O)[C@H]7O)[C@H](O)[C@H]6O)[C@H](O)C[C@]5(C)C4CC[C@]3(C)[C@H]1[C@@H]2C (stereo partly specified),-3.2%
C=C(CO)CC1CC(O)[C@]2(C)OC3CC4OC5C[C@]6(C)O[C@]7(C)CCC8OC9C[C@]%10(C)OC%11C(C)=CC(=O)OC%11CC%10OC9C[C@@H](C)C8OC7CC6O[C@]5(C)C/C=C\C4OC3CC2O1 (stereo partly specified),-17.2%[57.5 µM]
CCCN1CCCC(c2cccc(O)c2)C1 (stereo unspecified),15.7%
CC1CC[C@@]2(OC1)OC1C(O)C3C4CC[C@H]5CC(O[C@@H]6O[C@@H](CO)[C@H](OC7OC(CO)C(O)C(OC8OCC(O)C(O)[C@H]8O)[C@@H]7O[C@@H]7OC(CO)[C@H](O)[C@@H](O[C@@H]8OC(CO)C(O)C(O)C8O)C7O)C(O)C6O)C(O)C[C@]5(C)C4CC[C@]3(C)C1C2C (stereo partly specified),7.08µM*
CN1[C@@H]2CC[C@H]1CC(OC(c1ccc(F)cc1)c1ccc(F)cc1)C2 (stereo partly specified),7.4%
O=C1Nc2ccccc2C2(CCN(CCc3ccc(C(F)(F)F)cc3)CC2)O1,31.6µM*
c1ccc(N2CCCC3(CCNCC3)C2)nc1,-4.4%
Cc1ccc(/C=C2\C(=O)NC(=S)N(c3ccc(F)cc3)C2=O)s1,4.6%

# High-throughput results: PubChem BioAssay, National Center for Advancing Translational Sciences (NCATS)
